TcdB inh – TcdB glycohydrolase inhibitors, primary screen, biochemical, single point, plate reader; inhibition, % at 9.99 µM; TcdB glycohydrolase enzymatic assay; Toxin B (Clostridioides difficile), P18177; hit rate 0.24% among 350,000; in the data active means inhibition above about 10%
CCHF vOTU inh – CCHFV vOTU protease inhibitors, primary screen, biochemical, Pep-AMC substrate, fluorescence | Crimean-Congo hemorrhagic fever virus L polyprotein viral ovarian tumor (vOTU) protease … | inhibition, % at 11.5 µM | hit rate 0.55% among 370,000; in the data active means inhibition above about 30%; further: 0% = vehicle wells with enzyme and 100% = no enzyme wells
SSB-PriA inh – inhibitors of Klebsiella pneumoniae PriA binding to SSB C-terminal tail, primary screen, biochemical, AlphaScreen | hit rate 0.6% among 430,000 | AlphaScreen SSBct-PriA binding, biotinylated peptide | inhibition, % at 33 µM | PriA–SSB C-terminal tail interaction (Klebsiella pneumoniae); in the data active means inhibition mostly above about 37%, no sharp cut-off; inactive means mostly below about 20%;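 further: plate controls were negative control peptide for no effect and reference peptide for full effect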
VHR inh abs – VHR1 phosphatase inhibitors, primary screen, biochemical, absorbance, uHTS; Dual specificity protein phosphatase 3 (Homo sapiens), P51452; recombinant VHR phosphatase, pNPP absorbance; inhibition, % at 13.3 µM; hit rate 0.52% among 290,000; in the data active means inhibition above about 50%
3CLpro inhibitor – SARS-CoV 3CLpro protease inhibitors, primary screen, biochemical, quenched FRET | inhibition, % at 6 µM | recombinant SARS-CoV 3CLpro, quenched FRET peptide cleavage | Replicase polyprotein 1ab (Severe acute respiratory syndrome coronavirus), P0C6X7 | hit rate 0.14% among 290,000 | AID 1706, 2009; in the data active means inhibition above about 12%
Vc quorum ag – inducers of Vibrio cholerae quorum light production without autoinducers, primary screen, BH1578 luxS cqsA deficient, single point; V. cholerae BH1578 lux reporter, luminescence, 6 h; hit rate 0.16% among 350,000; activation, % at 18.7 µM; AID 588436, 2011; in the data active means activation mostly above about 9.7%, no sharp cut-off
An asterisk follows results filed as active; i = inactive; · = no result shown; ! = repeats disagree. Compounds with a hit are over-represented: about 1.3% of the library has one in this group of screens.

SMILES	TcdB inh	CCHF vOTU inh	SSB-PriA inh	VHR inh abs	3CLpro inhibitor	Vc quorum ag
O=C(c1cc(=O)c2ccccc2o1)N1CCN(C(=O)c2cnn3c2CCCC3)CC1	·	·	-6	·	·	·
O=C(NNC(=O)C1CC(=O)N(Cc2ccccc2)C1)c1ccc(Br)cc1 (stereo not drawn)	1	5	-6	57*	0	-1
CC1CCN(c2oc(-c3ccccc3Cl)nc2C#N)CC1	·	7	49*	10	-1	1
O=C(O)c1nc[nH]c1C(=O)O	·	·	85*	·	·	·
O=[N+]([O-])c1ccc(O)c(/C=N/NC2=NS(=O)(=O)c3ccccc32)c1	0	-15	·	17	5	0
O=C(Nc1ccccc1)/C(=C\c1ccncc1)NC(=O)c1ccccc1	·	-13	-12	6	1	0
Cn1ncc(Cl)c1C(=O)NN=Cc1cccc(OC2CSC2)c1	·	·	-13	·	·	·
O=C(Nc1ccc(CN2CCN(c3ccccn3)CC2)cc1)Nc1ccc2c(c1)OCO2	·	·	50*	·	·	·
Cc1ccc(OCc2ccc(-c3nc(C#N)c(N4CCCCC4)o3)o2)cc1	·	·	82*	·	·	·
Cc1ccccc1OCC(O)CN1CCN(CCN2C(=O)c3cccc4cccc(c34)C2=O)CC1 (stereo not drawn)	0	-7	34	21	-1	-1
CCCCN(C)S(=O)(=O)c1cc2c3c(c1)CCC(=O)N3CCC2	1	4	-13	56*	-3	i
Cc1c(C(=O)N2CCN(C(=O)c3ccco3)CC2)oc2c(Cl)cccc12	2	-4	-8	·	·	i
Cc1ccc(S(=O)(=O)N2C(=O)CCC2C(=O)N2CCCCC2)cc1 (stereo not drawn)	0	-6	-6	52*	3	-2
Cc1ccc(S(=O)(=O)n2ccc(-c3ccc(OCc4c(F)cccc4Cl)cc3)n2)cc1	·	-13	-8	53*	-2	i
CN(CC1CCCO1)S(=O)(=O)c1ccc(C(=O)Nc2nc(-c3ccccn3)cs2)cc1 (stereo not drawn)	·	·	44*	-5	-4	-2
C=C1CCC(C)C(C)(CCC2=CCOC2=O)C/C=C/C=C\1C(=O)O (stereo not drawn)	·	·	-7	·	·	·
CCOC(=O)C1CCCN(C2=NC(=O)/C(=C/c3ccc(N(C)C)cc3)S2)C1 (stereo not drawn)	0	7	-7	53*	-4	i
CC(=O)NNC(=O)c1cccn(Cc2ccc(Cl)c(Cl)c2)c1=O	·	·	1	·	·	·
Cc1ccc(S(=O)(=O)Nc2ccc3c(c2)C(=O)NCCO3)cc1C	·	·	-7	·	·	·
CCOC(=O)c1[nH]c2ccccc2c1NC(=O)c1ccc2c(c1)OCO2	0	-1	97*	-8	-3	0
Oc1ccc(-c2cn3ccccc3n2)cc1	41*	-21	0	-5	1	i
Nc1nc(CSCc2ccccc2)nc(N2CCOCC2)n1	·	-1	0	20	4	0
CCC(C)OC(=O)c1cc(C)nc2c(Br)cc(Br)cc12 (stereo not drawn)	·	12	-13	58*	0	i
CN(C)c1ccc(-[n+]2c(-c3ccccc3)cc(-c3ccccc3)cc2-c2ccccc2)cc1	1	-2	46	22	2	-1
CCN1C(=O)CC(N2CCN(c3ccc(C(=O)c4ccccc4)cc3)CC2)C1=O (stereo not drawn)	·	19	-3	57*	0	i
SMILES	TcdB inh	CCHF vOTU inh	SSB-PriA inh	VHR inh abs	3CLpro inhibitor	Vc quorum ag
CCCc1cc(NCCOCCO)n2c(nc3ccccc32)c1C#N	1	-285	·	·	·	-1
CCn1nc(C(=O)N(C[C@H]2CCCO2)c2nc3c(F)cc(F)cc3s2)cc1C	·	·	0	·	·	·
COc1ccc(OC)c2sc(N(CCN(C)C)C(=O)c3ccc4ccccc4c3)nc12	-1	9	54*	11	5	i
O=S(=O)(NCC#CCOc1ccc2c(c1)OCO2)c1cccnc1	·	·	-5	·	·	·
CS(=O)(=O)c1ccc(N2CCN(c3ccccc3)CC2)c([N+](=O)[O-])c1	·	·	10	·	·	·
NNc1ncnc2c1cnn2-c1ccc(F)cc1	·	·	73*	·	·	·
O=C(CC1CSc2nc3c(c(=O)n21)CCC3)N1CCN(Cc2ccccc2)CC1 (stereo not drawn)	·	·	-5	·	·	·
Cc1cccc(NS(=O)(=O)c2ccc(C3CCCCC3)cc2)c1	·	28	-3	22	3	i
CC(=O)[C@@H]1[C@@H](C(=O)c2ccccc2)[C@]2(C(=O)Nc3ccccc32)[C@H]2C=Cc3cc(F)ccc3N12	·	-6	6	-8	2	i
CCOc1cc(C(C(=O)NCC2CCCO2)N(C(=O)Cn2nnc3ccccc32)c2ccc(NC(C)=O)cc2)ccc1O (stereo not drawn)	-2	12	-8	30	10	0
O=C1NC(=NNC(=O)c2cccc3ccccc23)S/C1=C\c1ccccc1OCc1ccccc1	·	·	4	·	·	·
O=C(O)c1ccccc1NC(=O)N1C[C@H]2C[C@@H](C1)c1cccc(=O)n1C2	15*	-2	-7	-8	-7	0
O=C(Nc1nc(-c2ccccn2)cs1)c1ccc([N+](=O)[O-])cc1	·	·	102*	·	·	·
Cc1c(N2C(=O)c3ccccc3C2=O)c(=O)n(-c2ccccc2)n1C	·	-10	-18	-50	5	17*
O=C1C(=C(c2ccccc2)c2ccccc2)Nc2ccccc21	·	11	42*	25	5	i
N#C/C(=C/c1ccc(F)cc1)C(N)=S	0	0	4	7	-2	-1
COc1ccc(CN2CCN(Cc3cc4ccccc4o3)CC2CCO)cc1C (stereo not drawn)	0	-8	1	59*	-2	i
COc1ccc(NC(=O)C2(c3cccs3)CCCC2)c(OC)c1	·	·	-20	·	·	·
CC[C@H](C)[C@@H]1NC(=O)c2cc([N+](=O)[O-])cc(I)c2NCC[C@@H](C(N)=O)NC(=O)[C@H](CCCN=C(N)N)NC1=O	10*	6	18	-4	3	·
Cc1cccc(NC(=O)c2csc(Nc3ccccc3)n2)c1C	·	·	-7	·	·	·
O=c1c2ccccc2[nH]c(=S)n1-c1cccnc1	1	-1	-10	17	7	·
Cn1c(CO)c(-c2ccccc2)c2cc([N+](=O)[O-])ccc21	·	13	6	0	2	4
COc1ccc(N2CCN(CCCNC(=O)COc3ccc(F)cc3)CC2)cc1	·	-6	·	·	·	·
Cc1ccc(S(=O)(=O)Nc2c(C)cc([N+](=O)[O-])cc2C)cc1	2	13	-7	·	·	-1
CC1(C)CC(=O)C(C(O)c2cccc([N+](=O)[O-])c2)C(C)(C)N1 (stereo not drawn)	0	-18	-1	51*	-1	0
CCOc1ccc(N=CC2=C(O)CC(C)(C)CC2=O)cc1	·	-5	-14	-7	3	0
COCCN1C(=O)C(CC(=O)Nc2ccc(C(C)=O)cc2)SC1=Nc1ccccc1 (stereo not drawn)	5	8	-9	57*	4	i
O=C1NC(c2cccc3ccccc23)Nc2ccccc21 (stereo not drawn)	0	-12	-11	·	·	i
CCOc1ccc2nc(N3CCN(C(=O)c4ccnn4C)CC3)sc2c1	·	·	9	·	·	·
